One may read the % inhibition as the relative decrease from the control value, in per cent.

Structures are written as SMILES. In all, about 4,400 compounds went through this assay and about 390 (8.9%) showed an effect of 50% or more. What follows is part of a selection rich in strong results, with near analogues and random picks from the rest.

For this assay, the system named is Trypanosoma brucei. Kind of assay: DNDI: Inhibition of Human African Trypanosomiasis, SBRI 427, in vitro at 2 ug.mL-1. Type of assay: functional.
As to `c1ccc(CN2CCC(NCc3coc(-c4cccc5ccccc45)n3)CC2)cc1`, the “% inhibition” value worked out at 66%.

As to `COc1cccc(Oc2ccc(/C(=N/O)N3CCN(c4ccccc4)CC3)cn2)c1`, the “% inhibition” value was -6%.

As for `CC(C)N1CCN(/C(=N\O)c2cccnc2Oc2cccc(C(F)(F)F)c2)CC1`, the “% inhibition” value was determined as 101%.

Regarding `Cc1ccc(/C(=N/O)N2CCSCC2)c(OCc2cccc(F)c2)n1`, the “% inhibition” value is on record as -17%.

On to `COc1ccc(OC)c(NCc2coc(-c3ccccc3C)n2)c1`, for which the “% inhibition” value is on record as 8%.

Consider `CC(C)C(C)NCc1coc(-c2ccc(C(C)(C)C)cc2)n1` (stereo not given), for which the “% inhibition” value came out at 72%.

In the case of `O/N=C(\NC1CCCC1)c1ccnc(Oc2cc(Cl)ccc2Cl)c1`, the “% inhibition” value is on record as 94%.

Regarding `O/N=C(/c1ccc(Oc2cccc3c2CCCC3)nc1)N1CCOCC1`, the “% inhibition” value is reported as 15%.

As for `COc1cccc(-c2nc(CNc3ccc(C(C)=O)cc3)co2)c1`, the “% inhibition” value was 18%.

`Cc1ccc(/C(=N/O)NCCN2CCCC2)c(OCc2cccc(F)c2)n1`: the “% inhibition” value was -12%.

`CC(C)c1ccc(NCc2coc(-c3ccc(F)cc3)n2)cc1`: the “% inhibition” value was 7%.

Turning to `CCOc1ccccc1-c1nc(CN[C@H](C)c2ccc(C)cc2)co1`, the “% inhibition” value is 10%.

On to `CC(C)(C)CN/C(=N\O)c1ccnc(Oc2cccc(F)c2)c1`, for which the “% inhibition” value is on record as 76%.

Consider `Cc1ccc(/C(=N/O)NCCC2CCCN2C)c(OCc2ccccc2)n1` (stereo not given), for which the “% inhibition” value came to 22%.

As for `O/N=C(/c1ccc(Oc2ccc3ccccc3c2)nc1)N1CCC2CCCCC2C1` (stereo not given), the “% inhibition” value came out at 28%.

`O/N=C(\NC1CCc2ccccc21)c1cccnc1Oc1c(F)cccc1F` (stereo not given): the “% inhibition” value was determined as 83%.

On to `CSc1ccc(Oc2nc(C)ccc2/C(=N/O)NC2CCc3ccccc32)cc1C` (stereo not given), for which the “% inhibition” value stood at 21%.

With `Cc1ccc(/C(=N/O)NCC2CC2)c(Oc2cc(Cl)ccc2Cl)n1`, the “% inhibition” value is listed as -4%.

Take `Cc1cc(N)nn1Cc1coc(-c2ccc(F)cc2)n1`: the “% inhibition” value is recorded as 12%.

Take `COc1ccc(Oc2nc(C)ccc2/C(=N/O)N2CCCC2C)cc1` (stereo not given): the “% inhibition” value stood at -10%.

`O/N=C(/c1ccnc(Oc2cccc(F)c2)c1)N1CCCCCC1`: the “% inhibition” value is listed as 3%.

For the compound `CCCCN(CCC#N)Cc1coc(-c2ccc(C(C)(C)C)cc2)n1`, the “% inhibition” value was 3%.

In the case of `CCC(C)(C)N/C(=N\O)c1ccc(Oc2cccc(C)c2)nc1`, the “% inhibition” value turned out to be 67%.

On to `Cc1ccc(N2CCN(Cc3coc(-c4ccccc4F)n3)CC2)c(C)c1`, for which the “% inhibition” value is on record as -17%.

For `CCC(CC)N/C(=N\O)c1ccc(C)nc1Oc1cc(Cl)ccc1Cl`, the “% inhibition” value stood at 100%.

For `CCC(CC)NCc1coc(-c2ccc(OC)cc2)n1`, the “% inhibition” value came out at -11%.

Turning to `Cc1ccc(/C(N)=N/O)c(Oc2cccc3ccc(C)nc23)n1`, the “% inhibition” value is on record as 13%.

With `COc1ccc(Oc2ncccc2/C(=N/O)Nc2ccc(C(C)C)cc2)cc1`, the “% inhibition” value is recorded as -14%.

For the compound `CCC(CC)N/C(=N\O)c1cccnc1Oc1ccc(OC)cc1`, the “% inhibition” value was 100%.

As for `Cc1cc(C)cc(Oc2ccc(/C(=N/O)NC3CCc4ccccc43)cn2)c1` (stereo not given), the “% inhibition” value was found to be 12%.

On to `CCOc1cccc(-c2nc(CN(C)C3CCN(Cc4ccccc4)C3)co2)c1` (stereo not given), for which the “% inhibition” value is recorded as -2%.

In the case of `COc1ccc(Oc2nc(C)ccc2/C(=N/O)NC2CCC(C)CC2)cc1` (stereo not given), the “% inhibition” value stood at 47%.

With `CCCN/C(=N\O)c1ccc(C)nc1Oc1cccc(C(C)C)c1`, the “% inhibition” value came out at 4%.

Take `O/N=C(\NCC1CCCCC1)c1ccc(Oc2cc(Cl)ccc2Cl)nc1`: the “% inhibition” value was found to be 76%.

Turning to `Cc1cccc(Oc2ncccc2/C(=N/O)NCc2cccs2)c1C`, the “% inhibition” value is given as 3%.

In the case of `COc1ccc(Oc2nc(C)ccc2/C(=N/O)NCc2ccccc2F)cc1`, the “% inhibition” value is -6%.

As for `Cc1ccc(-c2nc(CN3CCN(c4cc(C)nc5ccccc45)CC3)co2)cc1`, the “% inhibition” value is 12%.

Consider `CCCCN(CCCC)CCCNCc1coc(-c2ccc(F)cc2)n1`, for which the “% inhibition” value is 1%.

Consider `O/N=C(\NCC1CCCO1)c1ccc(Oc2cc(Cl)ccc2Cl)nc1` (stereo not given), for which the “% inhibition” value was determined as 34%.

As to `Cc1ccccc1-c1nc(CNCC(C)(C)CN(C)C)co1`, the “% inhibition” value was -8%.

`COCCN/C(=N\O)c1ccnc(Oc2ccc(Cl)cc2)c1`: the “% inhibition” value was 55%.

For `Cc1ccc2cccc(Oc3cc(/C(N)=N/O)ccn3)c2n1`, the “% inhibition” value was determined as 7%.

Take `Cc1cn(Cc2coc(-c3cccc(F)c3)n2)c(-c2ccccc2)n1`: the “% inhibition” value came out at -9%.

Consider `COc1ccc(Oc2ncccc2/C(=N/O)NCc2ccccn2)cc1`, for which the “% inhibition” value was found to be 2%.

Take `CSc1ccc(Oc2nc(C)ccc2/C(=N/O)N2C(C)C=CC2C)cc1` (stereo not given): the “% inhibition” value was -5%.

As for `O/N=C(\NCc1ccncc1)c1ccc(Oc2cccc(F)c2)nc1`, the “% inhibition” value came to 50%.

Turning to `Cc1cn(/C(=N\O)c2ccc(Oc3ccc4oc5ccccc5c4c3)nc2)cn1`, the “% inhibition” value was 16%.

With `CSc1ccc(Oc2nc(C)ccc2/C(=N/O)NCCN(C)C)cc1C`, the “% inhibition” value was -3%.

On to `CCCCN(CCC#N)Cc1coc(-c2ccccc2OCC)n1`, for which the “% inhibition” value is -9%.

Take `Cc1ccc(-c2nc(CNc3ccccc3C)co2)cc1`: the “% inhibition” value was -4%.

`O/N=C(\NCc1ccccn1)c1ccnc(Oc2cccc(F)c2)c1`: the “% inhibition” value is recorded as -2%.

With `c1ccc2c(-c3nc(CN4CCC5(CC4)OCCO5)co3)cccc2c1`, the “% inhibition” value is listed as 1%.

Turning to `O/N=C(\NCc1cccnc1)c1ccc(Oc2cc(Cl)ccc2Cl)nc1`, the “% inhibition” value was determined as 8%.

As for `Cc1cc(Oc2ccc(/C(=N/O)N3CCSCC3)cn2)cc(C(C)C)c1`, the “% inhibition” value turned out to be 4%.

On to `COc1cccc(Oc2ccc(/C(=N/O)NC3CC(C)CC(C)(C)C3)cn2)c1` (stereo not given), for which the “% inhibition” value came out at 7%.

The record behind these values is ChEMBL document CHEMBL1857833, “Screening and optimization of specific chemical series against human African Trypanosomiasis (HAT)”.
